Test results as given in PubChem BioAssay AID2284062 (EPA ToxCast).
Activity calls are given as the source filed them. How the source made its calls: active means hit-call score of the fitted dose curve at least 0.9, where 1 is the maximum; inactive means score below 0.9.

molecular target: human CK1delta CK1 Kinase, CSNK1D (gene 1453) (UniProt P48730); assay: ERF_TW_ENZ_hCSNK1D: Eurofins (ERF) Enzymatic Radiometric [10 uM ATP] Assay for human CK1delta CK1 Kinase
Protocol: ERF_TW_ENZ_hCSNK1D is a biochemical, single-readout assay that uses extracted gene-proteins in a cell-free assay. Measurements were taken 0.5 hour after chemical dosing in a 96-well plate. See CK1delta Human CK1 Kinase Enzymatic Radiometric Assay [10 uM ATP], Panlabs.ERF_TW_ENZ_hCSNK1D is an assay component calculated from the ERF_TW_ENZ_hCSNK1D assay. It is designed to measure enzyme activity using a type of enzyme reporter as detected by scintillation counting with radiometry technology.Data from the assay component ERF_TW_ENZ_hCSNK1D was analyzed at the assay endpoint, ERF_TW_ENZ_hCSNK1D, in the positive analysis fitting direction relative to DMSO as the negative control and baseline of activity. Using a type of enzyme reporter, loss-of-signal activity can be used to understand changes in enzymatic activity as they relate to gene CSNK1D. To generalize the intended target to other relatable targets, this assay endpoint is annotated to the kinase intended target family, where the subfamily is serine/threonine kinase.
CK1d (h) is incubated with 8 mM MOPS pH 7.0, 0.2 mM EDTA, 200 uM KRRRALS(p)VASLPGL, 10 mM MgAcetate and [gamma-33P]-ATP (specific activity and concentration as required). The reaction is initiated by the addition of the Mg/ATP mix. After incubation for 40 minutes at room temperature, the reaction is stopped by the addition of phosphoric acid to a concentration of 0.5%. […]

Sequence of human CK1delta CK1 Kinase, CSNK1D (gene 1453) (P48730 whole entry, looked up): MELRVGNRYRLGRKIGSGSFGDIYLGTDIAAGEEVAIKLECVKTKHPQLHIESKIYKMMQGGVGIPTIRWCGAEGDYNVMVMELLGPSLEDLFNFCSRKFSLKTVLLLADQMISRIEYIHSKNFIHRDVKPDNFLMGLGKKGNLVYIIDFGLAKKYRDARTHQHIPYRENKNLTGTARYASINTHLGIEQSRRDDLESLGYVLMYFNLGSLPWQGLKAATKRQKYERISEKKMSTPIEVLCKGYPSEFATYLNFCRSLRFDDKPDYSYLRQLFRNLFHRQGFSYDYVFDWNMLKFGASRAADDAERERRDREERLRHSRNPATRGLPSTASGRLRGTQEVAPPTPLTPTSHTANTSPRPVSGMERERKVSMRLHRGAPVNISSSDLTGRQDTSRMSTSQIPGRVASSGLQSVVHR

| SMILES | AC50 |
| --- | --- |
| O=C(/C=C/c1ccc(O)cc1)CC(=O)/C=C/c1ccc(O)cc1 | 1.66 µM (active) |
